Values joined by “and” are separate entries in the source; they are usually repeats but may differ in a detail not shown here. Identical values can stand only once. Inconclusive results are not listed. Entries that show only a call come without a potency. Active and inactive are the calls of the source. Calls come from the whole dose curve; as a rule, active = well fitted curve in the direction sought with a large enough effect in the repeat runs; inconclusive = weak or mixed curves; inactive = no such curve, though single readings can be large; an effect the other way counts as inactive or inconclusive.
Assay: qHTS assay for small molecule disruptors of the mitochondrial membrane potential (AID 720635); note: potency is the fitted concentration of half-maximal effect
Details: HepG2 mitochondrial membrane potential, Mito-MPS dye ratio; series mostly up to 83.2 µM
Procedure, shortened: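 HepG2 cells exposed to compound 1 hr at 37C, then Mito-MPS dye 30 min. Ratio read of aggregate (540/590 nm) versus monomer (490/535 nm) fluorescence.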

SMILES | Potency
NC(N)=NC(=O)c1nc(Cl)c(N)nc1N | inactive
NC(=O)c1cnccn1 | inactive
Cc1noc(NS(=O)(=O)c2ccc(N)cc2)c1C | inactive
Nc1ccc(S(=O)(=O)Nc2nccs2)cc1 | inactive
O=c1ccc2ccccc2o1 | inactive
Nc1ccc(O)c(C(=O)O)c1 | inactive
CCOc1ccc(NC(=O)CC(C)O)cc1 (configuration not stated) | inactive
CC(O)CO (configuration not stated) | inactive
O=C(O)CCCCCCCC(=O)O | inactive
O=S(=O)(O)c1ccc2cc(O)ccc2c1 | inactive
CC(O)C(=O)O (configuration not stated) | inactive
Oc1ccc(/C=C/c2cc(O)cc(O)c2)cc1 | 2.11 µM (active) and 692 nM (active) and 969 nM (active)
NC(=O)c1ccccc1O | inactive
CC(C)[C@@H]1CC[C@@H](C)C[C@H]1O | inactive
C1N2CN3CN1CN(C2)C3 | inactive
CC(O)CN(CCN(CC(C)O)CC(C)O)CC(C)O (configuration not stated) | inactive
Cc1cn([C@H]2C[C@H](N=[N+]=[N-])[C@@H](CO)O2)c(=O)[nH]c1=O | inactive
CCCN(CCC)S(=O)(=O)c1ccc(C(=O)O)cc1 | inactive

SMILES | Potency
CC(=O)Nc1nnc(S(N)(=O)=O)s1 | inactive
CCCCOC(=O)CC(CC(=O)OCCCC)(OC(C)=O)C(=O)OCCCC | 8.73 µM (active)
NNC(=O)c1ccncc1 | inactive
CCCCC(CC)COC(=O)/C=C/c1ccc(OC)cc1 (configuration not stated) | 54.2 µM (active)
NC(=O)NC1NC(=O)NC1=O (configuration not stated) | inactive
OC(Cn1cncn1)(Cn1cncn1)c1ccc(F)cc1F | inactive
COc1ccc2[nH]cc(CCNC(C)=O)c2c1 | inactive
CC(C)(Oc1ccc(C2CC2(Cl)Cl)cc1)C(=O)O (configuration not stated) | inactive
Cc1ccc(O)cc1 | inactive
O=C(O)C(=O)O | inactive
O=c1cc[nH]c(=S)[nH]1 | inactive
Cc1cc(=O)n(-c2ccccc2)n1C | inactive
CCCNC(=O)NS(=O)(=O)c1ccc(Cl)cc1 | inactive
Nc1ccn([C@H]2CC[C@@H](CO)O2)c(=O)n1 | inactive
CC(=O)NS(=O)(=O)c1ccc(N)cc1 | inactive
O=C(O)CCC(=O)O | inactive
Nc1ccc(C(=O)O)cc1 | inactive
NC(N)=O | inactive

Assay: qHTS assay to test for compound auto fluorescence at 590 nm (red) in HepG2 cells (AID 720674)
Details: HepG2 autofluorescence, red 540/590 nm, 1 h; series mostly up to 91.3 µM
Procedure, shortened: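 Fluorescence at 590 nm emission following 540 nm excitation was recorded from HepG2 wells one hour after compound transfer, with DMSO-only wells as vehicle and Rose Bengal sodium equivalency as the scale.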

SMILES | outcome
NC(N)=NC(=O)c1nc(Cl)c(N)nc1N | inactive
NC(=O)c1cnccn1 | inactive
Cc1noc(NS(=O)(=O)c2ccc(N)cc2)c1C | inactive
Nc1ccc(S(=O)(=O)Nc2nccs2)cc1 | inactive
O=c1ccc2ccccc2o1 | inactive
Nc1ccc(O)c(C(=O)O)c1 | inactive
CCOc1ccc(NC(=O)CC(C)O)cc1 (configuration not stated) | inactive
CC(O)CO (configuration not stated) | inactive
O=C(O)CCCCCCCC(=O)O | inactive
O=S(=O)(O)c1ccc2cc(O)ccc2c1 | inactive
CC(O)C(=O)O (configuration not stated) | inactive
Oc1ccc(/C=C/c2cc(O)cc(O)c2)cc1 | inactive
NC(=O)c1ccccc1O | inactive
CC(C)[C@@H]1CC[C@@H](C)C[C@H]1O | inactive
C1N2CN3CN1CN(C2)C3 | inactive
CC(O)CN(CCN(CC(C)O)CC(C)O)CC(C)O (configuration not stated) | inactive
Cc1cn([C@H]2C[C@H](N=[N+]=[N-])[C@@H](CO)O2)c(=O)[nH]c1=O | inactive
CCCN(CCC)S(=O)(=O)c1ccc(C(=O)O)cc1 | inactive

SMILES | outcome
CC(=O)Nc1nnc(S(N)(=O)=O)s1 | inactive
CCCCOC(=O)CC(CC(=O)OCCCC)(OC(C)=O)C(=O)OCCCC | inactive
NNC(=O)c1ccncc1 | inactive
CCCCC(CC)COC(=O)/C=C/c1ccc(OC)cc1 (configuration not stated) | inactive
NC(=O)NC1NC(=O)NC1=O (configuration not stated) | inactive
OC(Cn1cncn1)(Cn1cncn1)c1ccc(F)cc1F | inactive
COc1ccc2[nH]cc(CCNC(C)=O)c2c1 | inactive
CC(C)(Oc1ccc(C2CC2(Cl)Cl)cc1)C(=O)O (configuration not stated) | inactive
Cc1ccc(O)cc1 | inactive
O=C(O)C(=O)O | inactive
O=c1cc[nH]c(=S)[nH]1 | inactive
Cc1cc(=O)n(-c2ccccc2)n1C | inactive
CCCNC(=O)NS(=O)(=O)c1ccc(Cl)cc1 | inactive
Nc1ccn([C@H]2CC[C@@H](CO)O2)c(=O)n1 | inactive
CC(=O)NS(=O)(=O)c1ccc(N)cc1 | inactive
O=C(O)CCC(=O)O | inactive
Nc1ccc(C(=O)O)cc1 | inactive
NC(N)=O | inactive
